High-throughput results deposited in PubChem by Sanford-Burnham Center for Chemical Genomics.
APOBEC3G inh – inhibitors of human APOBEC3G DNA deaminase; Q9HC16; recombinant A3G, ssDNA deamination FAM/TAMRA fluorescence; inhibition, % at 20 µM; 330,000 tested, 0.28% active;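 active = inhibition of at least 40% at 20 µM, with no more than 30% in the related APOBEC3A deaminase screen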;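 note: plate controls were DMSO wells with A3G for no effect and wells lacking A3G enzyme for full effect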
GC-A act – GC-A (human) enzyme activation. 370,000 tested, 0.14% active. HEK293 GC-A cells, cGMP TR-FRET, EC30 ANP; 0% at EC30 ANP, 100% saturating ANP. P16066. activation, % at 10 µM; in the data active = activation above about 40%
APOBEC3A inh – inhibitors of human APOBEC3A DNA deaminase; recombinant A3A, FAM/TAMRA ssDNA deamination fluorescence; inhibition, % at 20 µM; 330,000 tested, 0.41% active;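 active = at least 40% inhibition at 20 µM here, with at most 30% in a related deaminase screen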;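 note: plate controls were A3A with DMSO for no effect and wells lacking A3A enzyme for full effect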
NPR2 activator – GC-B (human) receptor activation | P20594 | HEK293-GC-B cells, CNP EC30, cGMP TR-FRET; 0% at EC30 CNP, 100% saturating CNP | activation, % at 10 µM | 370,000 tested, 0.11% active | AID 1920062;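 active = activation at 10 µM reaching about 35% in either raw or pattern-adjusted values, limit read from the data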
FAS TE block – inhibitors of human fatty acid synthase thioesterase domain. P49327. recombinant FAS-TE, OMFH fluorogenic substrate, fluorescence endpoint. inhibition, % at 15 µM. 360,000 tested, 0.67% active. AID 602261;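 active = compounds whose normalised, plate-corrected inhibition of enzyme fluorescence in the single-dose primary screen is 50% or more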;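 note: 0% = DMSO with enzyme and 100% = substrate without enzyme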
A3A conf – confirmation of human APOBEC3A DNA deaminase inhibitors. shares compounds with APOBEC3A inh. recombinant A3A, ssDNA deaminase UDG fluorescence assay. inhibition, % at 20 µM. 1,400 tested, 63% active. AID 493151;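 active = inhibition reaching a set limit, 80% of the first screen's cutoff, at 20 µM in any replicate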;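 note: plate controls were DMSO wells with A3A for no effect and wells lacking A3A enzyme for full effect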
UDG A3A counter – UDG inhibition in APOBEC3A counter-screen; inhibition, % at 20 µM; 1,000 tested, under 10 active; UDG counterscreen, FAM/TAMRA uracil oligo fluorescence; shares compounds with APOBEC3A inh; call rule not given here
Starred values were filed as active, the others as inactive; / = no result given. Shown are actives, neighbours in structure and some others; about 1.4% of the full set was active somewhere.

SMILES	APOBEC3G inh	GC-A act	APOBEC3A inh	NPR2 activator	FAS TE block	A3A conf	UDG A3A counter
O=C1c2ccccc2C(Nc2ccc3c(c2)OCO3)N1Cc1ccc2c(c1)OCO2 (stereo not drawn)	20	59*	-1	-5	15	/	/
CN1OC[C@@H]2CN(C(=S)Nc3cc(C(F)(F)F)cc(C(F)(F)F)c3)[C@H](c3ccccc3Br)C[C@@H]21	/	-8	/	-1	/	/	/
Cc1ccc2nc3c(nc2c1C)C(O)=C3O	-4	0	65*	-1	-1	7	8
CCCCCCCCN1C(=O)[C@@H](CC(=O)N2CCN(C(=O)C3CC3)CC2)C[C@@]2(C(=O)OC)C1=C[C@H](C(C)(C)C)O[C@@H]2C	/	3	/	-1	/	/	/
N#CC1=C(N)Oc2cc(O)ccc2C1c1ccc(Br)s1 (stereo not drawn)	-6	75*	-4	-6	3	/	/
CCOC(=O)C1=NOC(C(=O)NC2CCCC2)(C(=O)C2CC2)C1 (stereo not drawn)	/	3	/	-4	/	/	/
CCOC(=O)[C@]12CCCC=C1N(Cc1ccc(OC)cc1)C(=O)[C@@H]2CC(=O)NCCCCc1ccccc1	/	-5	/	2	/	/	/
O=c1cccc2n1Cc1cc3ccccc3nc1-2	2	11	49*	3	-11	26	/
CC(Nc1cc(C)cc(C)c1)=[N+](C)CCNS(=O)(=O)c1ccc(Cl)cc1	9	-2	45*	-2	-4	67*	0
COc1ccc2c(c1)OC[C@H]1[C@H]2N2C(=O)c3cc(C)ccc3NC(=O)[C@@]2(C)[C@H]1c1ccccc1	-6	/	-4	/	76*	/	/
CC(C)(C)c1ccc(-c2nnc(SCC(=O)Nc3cccc4ccccc34)n2Cc2ccco2)cc1	/	-2	/	8	/	/	/
CCOc1ccc(/C=N/n2c(-c3n[nH]c4c3CCC4)n[nH]c2=S)cc1	/	0	/	-13	/	/	/
CCN1CCN(c2ccc(S(=O)(=O)N3CCCCC3)cc2NC(=O)CC(NC(C)=O)c2ccccc2)CC1 (stereo not drawn)	13	1	88*	0	-7	65*	3
Cc1ccc(C(c2c(O)nc3n(c2=O)CCS3)c2c(O)nc3n(c2=O)CCS3)cc1	-3	2	53*	4	-14	11	2
FC(F)(F)c1cccc(Cn2c3[n+](c4ccc(C(F)(F)F)cc42)CCCCC3)c1	21	-10	49*	-9	3	75*	4
Cc1cccc(C2=NN(c3ccccc3)[C@@H](C(=O)N3CCOC3=O)[C@@H]2c2ccccc2)c1	1	-18	3	-11	36	/	/
COc1ccccc1NC(C)=[N+](C)CCNS(=O)(=O)c1ccc(Cl)cc1	16	-3	56*	2	-3	79*	-2
COc1ccc(N2CC(C(=O)Nc3ccc(S(=O)(=O)N4CCOCC4)cc3)CC2=O)cc1 (stereo not drawn)	9	0	48*	-5	-6	26	/
COc1cccc(OC)c1C(=O)Nc1cccc2c1CCCC2	-1	0	55*	0	0	-3	1
COc1ccc(S(=O)(=O)Nc2ccc3c(c2)C(=O)N([C@H](C)CO)C[C@H](C)[C@@H](CN(C)S(=O)(=O)c2cn(C)cn2)OCCCC[C@H](C)O3)cc1	/	-1	/	1	-2	/	/
O=C(NCc1ccco1)O[C@@H]1CC[C@@]23CCCN2C(=O)CCC[C@H]3C1	/	4	/	0	/	/	/
Cc1cc(C)c(C#N)c(N2CCN(Cc3ccccc3)CC2)n1	-4	-3	3	2	14	/	/
Cc1ccc2c(c1)N(CCCC(=O)N(C)Cc1ccc(F)cc1)C(=O)CO2	/	-5	/	0	/	/	/
CCCOc1ccc(F)cc1-c1cc(C(=O)Nc2ccc(OC)cc2OC)[nH]n1	/	11	/	1	21	/	/
CCOC(=O)c1ccc2c(c1)n(CCO)c(C)[n+]2CC	21	2	43*	-1	-5	82*	7
CCOC(=O)c1ccc2c(c1)n(CC)c(/C=C/N(C)c1ccccc1)[n+]2CC	17	10	57*	5	-15	79*	3
O=C(NC1CCCCN(Cc2ccc(Cl)cc2)C1=O)C(c1ccccc1)c1ccccc1 (stereo not drawn)	/	-5	/	-2	/	/	/
O=C(Cn1c2[n+](c3ccc(C(F)(F)F)cc31)CCCCC2)Nc1ccc(Br)cc1	13	/	47*	/	-3	14*	-3
